Screens as filed in PubChem BioAssay.
EWS-Fli inh – EWS/Fli transcriptional activity inhibition; A673 NR0B1-luciferase reporter, viability-normalised; inhibition, % at 12.6 µM; 350,000 compounds, 0.67% hits;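 active means mean inhibition of at least 50% after viability correction, with every replicate also passing that limit; inconclusive means mean reaches 50% but only one of two replicates passes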;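 further: firefly luciferase signal divided by Alamar Blue viability fluorescence both relative to DMSO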
PAX8 reporter – inhibitors of PAX8 transcriptional activity in RMG-I cells; RMG-I TPO-luciferase reporter, SteadyGlo, 24 h; inhibition, % at 12.6 µM; 360,000 compounds, 1.2% hits; AID 652154;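 active means mean replicate inhibition at least 60% with every replicate also reaching 60%; inconclusive means only one of the two criteria is met; inactive means mean below 60% and not all replicates reaching 60%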;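 further: luciferase light reporting Pax8 driven TPO promoter activity; plate controls were median of neutral control wells for no effect and mitoxantrone controls for full effect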
LGR2 antag – blocks bursicon-induced cAMP signaling via Drosophila LGR2 | HEK293 LGR2, CRE-luciferase, bursicon-stimulated, 4 h | inhibition, % at 9.99 µM | 380,000 compounds, 0.35% hits | AID 720647;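 active means drop in luminescence signal, shown as inhibition above about 50% in the replicate tests, limit read from the data, passing the limit was not always enough; inconclusive means probably only some replicates passing the limit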;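 further: agonist challenge used bursicon conditioned medium at about half maximal strength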
SIRT5 block – sirtuin-5 (human) deacylase inhibition. Q9NXA8. Purified SirT5, succinyl-peptide AMC, trypsin-coupled fluorescence. inhibition, % at 15 µM. 330,000 compounds, 1.1% hits. AID 652115; in the data active means inhibition above about 15%; inconclusive means no clear call, values can overlap the other calls
Target sequence (Q9NXA8 whole entry, looked up): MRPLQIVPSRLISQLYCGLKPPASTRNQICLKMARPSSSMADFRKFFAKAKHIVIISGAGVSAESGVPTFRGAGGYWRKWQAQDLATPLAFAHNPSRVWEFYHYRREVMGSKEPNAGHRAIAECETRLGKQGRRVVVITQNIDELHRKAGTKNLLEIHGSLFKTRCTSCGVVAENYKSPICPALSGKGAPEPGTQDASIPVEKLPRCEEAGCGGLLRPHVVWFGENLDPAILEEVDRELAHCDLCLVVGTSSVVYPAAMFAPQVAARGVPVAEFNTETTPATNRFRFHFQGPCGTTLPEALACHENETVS
PGC1a acetyl inh – PGC1a acetylation modulation, inhibitor mode; U2OS PGC1a acetylation, AlphaScreen anti-acetyl-lysine; with virally co-expressed GCN5 acetyltransferase; inhibition, % at 15.6 µM; 350,000 compounds, 0.17% hits;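 active means every replicate shows inhibition of at least 40%; inconclusive means mean inhibition at least 40% but some replicate below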;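 further: 0% = neutral control wells and 100% = positive control wells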
Ecoli rRNA inh – inhibitors of bacterial rRNA selective over humanized ribosomes; E. coli WT GFP vs humanized-ribosome RFP mutants, fluorescence, 24 h; hits give low values; DMSO median 0, no signal -100; GFP signal change (wild-type ribosome), % (no concentration beside the values); 350,000 compounds, 1.6% hits; AID 720706;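 active means significant combined selectivity score with lowered wild-type GFP, culture density cut under 30%, mutant RFP and density less affected; inactive means any of these conditions unmet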
* = called active by the depositor; ? = inconclusive; . = no result given; ! = not active in a repeat. Most compounds without a hit are left out; they make up all but 3.4% or so of the library.

SMILES | EWS-Fli inh | PAX8 reporter | LGR2 antag | SIRT5 block | PGC1a acetyl inh | Ecoli rRNA inh
Clc1ccc(-n2nnc(-c3nccs3)n2)cc1Cl | -48 | -67 | -55 | 0 | . | 2
CCCNC(=O)N1C[C@@H](C)[C@H](OC)CN(C)C(=O)c2cc(NC(=O)C3CCC3)ccc2OC[C@@H]1C | -10 | . | 12 | . | -6 | 2
Cc1oc(-c2ccc(Cl)cc2)cc1C(=O)/C(C#N)=C/Nc1ccccc1 | 8 | -1 | 2 | -7 | . | -25*
O=C1C(Oc2ccccc2)C(c2cccs2)N1Cc1ccc2c(c1)OCO2 (stereo not drawn) | . | . | 16 | . | . | .
CC1(C)CC(=O)C2=C(C1)Nc1ccccc1[S@]2=O | -5 | 7 | 8 | 16* | . | 0
CO[C@@H]1CN(C)C(=O)c2cc(NC(=O)NC(C)C)ccc2OC[C@H](C)N(C(=O)CC2CC2)C[C@@H]1C | 5 | . | -4 | 13 | -2 | 0
COc1ccc(-c2csc3ncnc(N4CCN(S(=O)(=O)c5cccc(C(F)(F)F)c5)CC4)c23)cc1 | -13 | -5 | 19 | -2 | . | 4
CCOc1ccc(NC(=O)CCc2nnc3ccc(N4CCN(C)CC4)nn23)cc1 | -1 | 5 | 8 | -3 | -1 | -3
CCC(=O)Nc1ccc2c(c1)C(=O)N(C)C[C@@H](OC)[C@@H](C)CN(CC1CC1)[C@H](C)CO2 | 0 | 1 | 3 | -3 | -8 | 2
CO[C@@H]1CN(C)C(=O)c2cc(NC(=O)c3cccc(F)c3)ccc2OC[C@@H](C)N(C(C)=O)C[C@H]1C | 1 | . | -8 | . | 3 | 1
CCCCCCCN(C(=O)CCl)c1cccc(C)c1 | . | 103* | 1 | . | . | -10
COc1ccccc1N1CCN(C(=O)c2oc3ccc(F)cc3c2C)CC1 | 11 | 19 | 6 | 3 | . | -36*
COc1ccccc1NC(=O)N[C@H]1CC[C@H](CCNC(=O)c2ccc3c(c2)OCO3)O[C@@H]1CO | 1 | 7 | 0 | 19* | -9 | -3
Cn1nnnc1Sc1ncnc2scc(-c3ccc(C#N)cc3)c12 | 21 | 72* | 88* | . | -74 | 19
CCOc1ccc(N(C)S(=O)(=O)c2cc(-c3cc(C)no3)ccc2OC)cc1 | . | 10 | 1 | 1 | -54 | -37*
Cc1nnc(SCC(=O)N2CCC(c3noc4ccc(F)cc34)CC2)s1 | -7 | . | 21 | 0 | 57* | -16
C[C@H](CO)N1C[C@H](C)[C@H](CN(C)Cc2ccncc2)Oc2ncc(C#CCN(C)C)cc2C1=O | -10 | . | 1 | 41*! | -4 | 5
COc1cccc(NC(=O)N(C)C[C@H]2OCc3cnnn3CCCC(=O)N([C@@H](C)CO)C[C@H]2C)c1 | -5 | -7 | -9 | . | 8 | -1
Oc1ccc(N=Nc2ccccc2-c2nn[nH]n2)c(O)c1 | 5 | 13 | -10 | 17* | . | -31*
COc1cc(C=NNC(=O)c2ccc(NS(=O)(=O)c3cccs3)cc2)cc(Br)c1O | 9 | -8 | 10 | 7 | 8 | -31*
Cc1cccc(/C=C/c2onc(C)c2[N+](=O)[O-])n1 | 41 | 5 | 71* | -1 | . | -49
COc1ccc2c3c([nH]c2c1)[C@@H](CO)N(C(=O)Nc1cccc(F)c1)CC31CCN(S(=O)(=O)c2cccc(C)c2)CC1 | -6 | 96* | -3 | -3 | -15 | -5
O=C(Nc1ccc(C(=O)O)cc1)/C(=C\c1ccco1)NC(=O)c1ccc(Br)o1 | -2 | -1 | 8 | 6 | . | 17
COc1ccccc1/C=C/C=C1\Oc2c(ccc(O)c2CN(C)C)C1=O | -8 | -5 | -10 | 5 | -27 | 34
COc1ccccc1-c1cnc2c(c1)C(=O)N([C@@H](C)CO)C[C@@H](C)[C@H](CN(C)C(C)=O)O2 | -3 | . | 7 | 1 | . | 6
SMILES | EWS-Fli inh | PAX8 reporter | LGR2 antag | SIRT5 block | PGC1a acetyl inh | Ecoli rRNA inh
O=C(C[C@@H]1CC[C@@H]2[C@H](COC[C@@H](O)CN2C(=O)c2cccnc2)O1)Nc1ccc(-c2ccccc2)cc1 | -9 | 12 | 29 | . | 1 | 3
Cc1noc(C)c1NC(=O)Nc1ccc2c(c1)C(=O)N([C@H](C)CO)C[C@H](C)[C@@H](CN(C)Cc1ccc(Cl)c(Cl)c1)OCCCC[C@@H](C)O2 | ? | -17 | -4 | 3 | -2 | 3
Cc1cc(O)c(N=Nc2ccc(C(=O)O)cc2)cc1C | 8 | -179 | -91 | -2 | 50* | 1
O=C1C(Cc2ccccc2)Nc2ncnc(N3CCOCC3)c2N1Cc1ccc(Cl)cc1 (stereo not drawn) | -6 | 7 | 8 | . | 2 | -21*!
CC1=NN(c2ccc(C(=O)O)c(N)c2)C(=O)C1 | 5 | -3 | 1 | 23* | 3 | 21
Nc1ncnc2c1ncn2C1O[C@H](CO)[C@@H](O)[C@@H]1O (stereo partly drawn) | 9 | -7 | -4 | 1 | 0 | .
CCOC(=O)COc1ccc2c(C#N)c3ccccn3c2c1 | 2 | -4 | -7 | -5 | . | 9
C[C@H](CO)N1C[C@H](C)[C@H](CN(C)Cc2ccc(-c3ccccc3)cc2)Oc2ncc(C#C[C@@H](C)O)cc2C1=O | -9 | -19 | 6 | 2 | 0 | 2
CC(C)NC(=O)N(C)C[C@@H]1OCCCC[C@H](C)Oc2ccc(N(C)C)cc2C(=O)N([C@H](C)CO)C[C@@H]1C | . | 5 | 15 | 1 | 2 | 2
O=C(c1cc(-c2ccc(Cl)cc2Cl)on1)N1CCCC1 | 55* | -48 | 75* | . | . | 0
CCC(=O)N(C)C[C@@H]1Oc2cc(C#CCC3CCCC3)ccc2S(=O)(=O)N([C@@H](C)CO)C[C@H]1C | 28 | 39 | 15 | 9 | -6 | -22
CC1=CN2C(=N)/C(=C/c3ccc([N+](=O)[O-])o3)C(=O)N=C2S1 | 56* | 14 | ? | 21* | . | 6
Cc1ccc2ccccc2c1COC(=O)c1nonc1N | -7 | . | 8 | -2 | 1 | -23*
O=C(O)c1cccc(Cn2c(Cl)c(/C=N/NC(=O)c3cc4ccccc4cc3O)sc2=O)c1 | 5 | 14 | 10 | 24* | 6 | 21
CCN(C(=O)CN1CCN(c2ccccc2O)CC1)c1c(N)n(Cc2ccccc2)c(=O)[nH]c1=O | . | . | . | . | 50* | .
O=C(COC(=O)CNC(=O)c1ccccc1)NC(=O)NC1CCCCC1 | 4 | -9 | -2 | 23* | -20 | 6
Cn1ncc(Br)c1C(=O)NC1CCCCCCC1 | -1 | -12 | -12 | -1 | -2 | 9
COc1ccc(S(=O)(=O)N(C)C[C@@H]2OCCCC[C@@H](C)Oc3ccc(NS(=O)(=O)c4ccc(Cl)cc4)cc3C(=O)N([C@@H](C)CO)C[C@@H]2C)cc1 | 6 | 29 | 1 | 3 | 14 | -1
C[C@@H]1CN([C@H](C)CO)C(=O)c2cc(NC(=O)Nc3cccc4ccccc34)ccc2O[C@@H]1CN(C)CC1CCCCC1 | 70* | . | 10 | -4 | -18 | 1
CCOC(=O)Cc1csc(NC(=O)Nc2ccc(OC(F)(F)F)cc2)n1 | -13 | 4 | -7 | -1 | . | -21*
CCCN(C)C[C@@H]1Oc2cc(C#CC3CCCCC3)ccc2S(=O)(=O)N([C@@H](C)CO)C[C@H]1C | 12 | . | 15 | . | -19 | -4
